Laboratory results taken from PubChem BioAssay (NCATS).
Several values for one entry are separate records, joined by “and”; a condition that tells them apart may be missing. Equal values may be shown once. Inconclusive results are not listed. Unmarked numbers belong to inactive results. Activity calls are given as the source filed them. Calls come from the whole dose curve; as a rule, active = well fitted cell-killing curve with a large enough effect; inconclusive = small, poorly fitted or top-dose-only effect; inactive = no such curve, though single readings can be large or run the other way.

Assay: qHTS of pediatric cancer cell lines to identify multiple opportunities for drug repurposing: Confirmatory screen for BT-37 cells (AID 1347117);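 note: viability measured after 48 h of compound exposure; nearly all actives have a fitted effect of over 55% in size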;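 for activity change, negative = cytotoxic: plate controls were DMSO for no effect and bortezomib for full effect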
Conditions: BT-37 pediatric cancer cells, viability; series mostly up to 45.9 µM; activity change, negative = cytotoxic: at the top concentration
Outline: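 Cells (500-1,000/well) rested 5 h, then received compounds for 48 h; metabolically active cells were measured by CellTiter-Glo luminescence. Final concentrations spanned up to 46 µM (MIPE, 11-point) or 0.59 nM-46 µM (NPC, 8-point) in primary screens, 11-point in follow-ups.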
Potency is the fitted concentration of half-maximal effect.

Row | SMILES | Potency | activity change, negative = cytotoxic
1 | CN1CCCC(n2nc(Cc3ccc(Cl)cc3)c3ccccc3c2=O)CC1 (configuration not stated) | 23.3 µM (active) | –
2 | CCC(=O)O[C@]1(C(=O)SCF)[C@H](C)C[C@H]2[C@@H]3C[C@H](F)C4=CC(=O)C=C[C@]4(C)[C@@]3(F)[C@@H](O)C[C@@]21C | – | -15.1%
3 | CC1CC2C3CCC4=CC(=O)C=C[C@]4(C)[C@@]3(F)[C@@H](O)C[C@]2(C)[C@@]1(O)C(=O)CO (some centres not stated) | – | -5.75%
4 | CS(=O)(=O)c1ccc([C@@H](O)[C@@H](CO)NC(=O)C(Cl)Cl)cc1 | – | 2.51%
5 | Nc1nc(=S)c2[nH]cnc2[nH]1 | 3.29 µM (active) and 2.93 µM (active) | –
6 | CNCC[C@H](Oc1cccc2ccccc12)c1cccs1 | – | -14%
7 | COc1cc2nc(N3CCCN(C)CC3)nc(NC3CCN(Cc4ccccc4)CC3)c2cc1OC | 20.8 µM (active) | –
8 | CNNCc1ccc(C(=O)NC(C)C)cc1 | – | 3.48%
9 | CO[C@@]12[C@H](COC(N)=O)C3=C(C(=O)C(C)=C(N)C3=O)N1C[C@@H]1N[C@@H]12 | 0.737 µM (active) | –
10 | Oc1c(Cl)cc(Cl)c2cccnc12 | 18.5 µM (active) | –
11 | COc1cc(NCc2ccc3nc(N)nc(N)c3c2C)cc(OC)c1OC | 2.61 µM (active) | –
12 | CCc1c2c(nc3ccc(OC(=O)N4CCC(N5CCCCC5)CC4)cc13)-c1cc3c(c(=O)n1C2)COC(=O)[C@]3(O)CC | 0.928 µM (active) | –
13 | CNS(=O)(=O)CCc1ccc2[nH]cc(C3CCN(C)CC3)c2c1 | – | -1.3%
14 | CNC(=O)c1cc(Oc2ccc(NC(=O)Nc3ccc(Cl)c(C(F)(F)F)c3)cc2)ccn1 | 23.3 µM (active) | –

Assay: qHTS of pediatric cancer cell lines to identify multiple opportunities for drug repurposing: Confirmatory screen for TC32 cells (AID 1347118);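 note: cells exposed to compound for 48 h before the read; nearly all actives have a fitted effect of over 65% in size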; for activity change, negative = cytotoxicity: % is set by controls: 0 for no effect and ±100 for the full control effect
Conditions: TC32 Ewing sarcoma cells viability qHTS; series mostly up to 45.9 µM; activity change, negative = cytotoxicity: at the top concentration
Outline: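 Luminescent ATP read-out (CellTiter-Glo) of metabolically active TC32 cells after 48 h exposure. Concentration-response curves came from 11-point (MIPE, 0.78 nM–46 µM) or 8-point (NPC, 0.59 nM–46 µM) primary titrations; follow-up used 11 points.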

Row | SMILES | Potency | activity change, negative = cytotoxicity
15 | CN1CCCC(n2nc(Cc3ccc(Cl)cc3)c3ccccc3c2=O)CC1 (configuration not stated) | 26.1 µM (active) | –
16 | COC(=O)Nc1nc2ccc(C(=O)c3ccccc3)cc2[nH]1 | 0.369 µM (active) | –
17 | CCC(=O)O[C@]1(C(=O)SCF)[C@H](C)C[C@H]2[C@@H]3C[C@H](F)C4=CC(=O)C=C[C@]4(C)[C@@]3(F)[C@@H](O)C[C@@]21C | – | -5.96%
18 | S=P(N1CC1)(N1CC1)N1CC1 | 4.14 µM (active) | –
19 | O=C(NCC1CN(c2ccc(N3CCOCC3=O)cc2)C(=O)O1)c1ccc(Cl)s1 (configuration not stated) | 2.61 µM (active) | –
20 | CC1CC2C3CCC4=CC(=O)C=C[C@]4(C)[C@@]3(F)[C@@H](O)C[C@]2(C)[C@@]1(O)C(=O)CO (some centres not stated) | – | -4.91%
21 | CS(=O)(=O)c1ccc([C@@H](O)[C@@H](CO)NC(=O)C(Cl)Cl)cc1 | – | -2.81%
22 | Nc1nc(=S)c2[nH]cnc2[nH]1 | 1.17 µM (active) and 737 nM (active) | –
23 | CNCC[C@H](Oc1cccc2ccccc12)c1cccs1 | 7.37 µM (active) | –
24 | CC(=O)[C@H]1CC[C@H]2[C@@H]3CCC4=CC(=O)CC[C@]4(C)[C@H]3CC[C@]12C | 5.22 µM (active) | –
25 | COc1cc2nc(N3CCCN(C)CC3)nc(NC3CCN(Cc4ccccc4)CC3)c2cc1OC | 11.7 µM (active) | –
26 | Nc1nc(N)c2nc(CNc3ccc(C(=O)NC(CCC(=O)O)C(=O)O)cc3)cnc2n1 (configuration not stated) | 0.329 µM (active) | –
27 | CO[C@@]12[C@H](COC(N)=O)C3=C(C(=O)C(C)=C(N)C3=O)N1C[C@@H]1N[C@@H]12 | 0.465 µM (active) | –
28 | Oc1c(Cl)cc(Cl)c2cccnc12 | 8.27 µM (active) | –
29 | COc1cc(NCc2ccc3nc(N)nc(N)c3c2C)cc(OC)c1OC | 0.585 µM (active) | –
30 | CCc1c2c(nc3ccc(OC(=O)N4CCC(N5CCCCC5)CC4)cc13)-c1cc3c(c(=O)n1C2)COC(=O)[C@]3(O)CC | 0.465 µM (active) | –
31 | CNS(=O)(=O)CCc1ccc2[nH]cc(C3CCN(C)CC3)c2c1 | 13.1 µM (active) | –
32 | CNC(=O)c1cc(Oc2ccc(NC(=O)Nc3ccc(Cl)c(C(F)(F)F)c3)cc2)ccn1 | 18.5 µM (active) | –
